# Where “and” joins values, the source holds several entries; their conditions need not be identical. Equal entries are not always repeated. In all, about 18,000 compounds went through this assay and about 1,200 (6.7%) were called active. Where a call stands in place of a potency, no number is given. Roughly 16% stayed inconclusive and do not appear here. Calls come from the whole dose curve; tested in HEK293 cells. This excerpt belongs to a sample that is enriched for actives. A structure can be active in one record and inactive in another.
# Test: qHTS for Inhibitors of binding or entry into cells for Marburg Virus
# Conditions: Marburg virus pseudotype entry/binding inhibition, cell-based; series mostly up to 49.2 µM
# Potency is the fitted concentration of half-maximal effect.
Compound,"activity change, negative = inhibition",Potency
CN1CCC(n2cnc(-c3ccc(F)cc3)c2-c2ccnc(N)n2)CC1,,17.7 µM (active)
COC(=O)Nc1nc2ccc(Sc3ccccc3)cc2[nH]1,inactive,
CCCCC/C=C\C[C@H](O)/C=C/C=C/C=C/[C@@H](O)CCCC(=O)O,inactive,
O=C(Nc1cccc(C(=O)N2CCCC2)c1)c1ccccc1,inactive,
CCOC(=O)C1=C(C(=O)OCC)C(C(=O)OCC)N(S(=O)(=O)C(F)(F)F)c2ccccc21 (stereo unspecified),inactive,
COc1cc(OC)c2c(c1Cl)OC1(C2=O)C(O)=CC(=O)CC1C (stereo unspecified),inactive,
CCCCN1CC(COc2ccccc2)Oc2cccc(F)c2S1(=O)=O (stereo unspecified),inactive,
C[C@H](CO)NS(=O)(=O)c1ccc(Br)cc1F,inactive,
CC[C@H](C)[C@H](NC(=O)[C@@H](N)CCC(=O)O)C(=O)N[C@@H](CC(C)C)C(=O)N[C@@H](CC(=O)O)C(=O)N[C@H](C(=O)N1CCC[C@H]1C(=O)N[C@@H](CO)C(=O)N[C@H](C(=O)O)[C@@H](C)O)C(C)C,inactive,
CC1(OC(=O)c2ccc(Cl)nc2)C(=O)Cc2cc(-c3ccsc3)ncc2C1=O (stereo unspecified),-19.4% [at 8.59 µM] (inactive),
Nc1ccc2c3c(cccc13)C(=O)NC2=O,inactive,
CC(C)[C@H]1CC[C@@H](C)C[C@H]1O,inactive,
CN1C(=O)CN2CCc3ccccc3C2c2cc(Cl)ccc21 (stereo unspecified),inactive,
CCCCC/C=C\CC1OC1CCCCCCCC(=O)O (stereo unspecified),inactive,
CC[N+]1(CCOC(=O)C(O)(c2ccccc2)c2ccccc2)CCCCC1,inactive,
CC(=O)N1CCN(Cc2cc(=O)oc3cc(C)ccc23)CC1,inactive,
O=S1(=O)CC(N2CCC(Cc3ccccc3)CC2)CN1Cc1ccccc1 (stereo unspecified),inactive,
COc1ccc(Nc2ncnc3ccc(OC)cc23)cc1,inactive,
COc1ccc(C[C@H](N)C(=O)N[C@@H]2[C@H](O)[C@H](n3cnc4c(N(C)C)ncnc43)O[C@@H]2CO)cc1,,2.24 µM (active)

Compound,"activity change, negative = inhibition",Potency
CO/N=C(/C(=O)N[C@@H]1C(=O)N2C(C(=O)O)=C(Cn3nnc(C)n3)CS[C@H]12)c1csc(N)n1,inactive,
COC(=O)C(C(=O)OC)[C@@H](NC=O)c1ccccc1,inactive,
COc1ccc2c(c1)CO[C@H]([C@H](O)CBr)[C@H]2C=Cc1ccccc1,-15.4% [at 8.59 µM] (inactive),
COC(=O)[C@@]1(C=C[C@@H](C)[C@H](OC)c2ccccc2Br)[C@@H]2Oc3ccccc3[C@@H]21,4.01% [at 8.59 µM] (inactive),
O=C(O)C1CCCN(CCC=C(c2ccccc2)c2ccccc2)C1 (stereo unspecified),inactive,
CCCCC/C=C\C/C=C\CCCCCCCCCC(N)=O,inactive,
C#CCNc1ccc2c(c1)OC[C@@H](C)NS2(=O)=O,inactive,
CC[C@]1(O)C(=O)OCc2c1cc1n(c2=O)Cc2cc3ccccc3nc2-1,,2.82 µM (active)
NC[C@@H]1O[C@H](O[C@@H]2[C@H](O[C@@H]3O[C@H](CO)[C@@H](COC[C@H]4O[C@@H](CN)[C@@H](O)[C@@H](O)[C@@H]4N)[C@@H]3O)[C@@H](O)[C@@H](N)C[C@H]2N)[C@@H](N)[C@H](O)[C@@H]1O,inactive,
CCCC(C(=O)OCCN(CC)CC)(c1ccccc1)c1ccccc1,,15.8 µM (active)
CC(C)(C)OC(=O)Nc1ccc(OCc2cn(CC(=O)c3ccc(O)cc3)nn2)cc1,inactive,
O=C(OCCN1CCOCC1)C1(c2ccccc2)CCCCC1,,inactive and 31.6 µM (active)
CC[C@@]12C=C(/C=C/c3ccccc3)[C@](CC)(C1)[C@H](c1ccccc1)CC2=O,inactive,
C=CCOC(=O)NC(c1ccc(F)c(F)c1)C(C(=O)COC)C(=O)OC (stereo unspecified),inactive,
FC(F)(F)c1ccc(-c2nn3ncccc3c2-c2ccnc(Nc3ccc4c(c3)OCCO4)n2)cc1,inactive,
H-EHIPA-OH,inactive,
COc1cc2c(c(OC)c1OC)CC(C)=C(C)CC2NC(=O)C(F)(F)F (stereo unspecified),-9.07% [at 8.59 µM] (inactive),
COc1cccc([C@@H]2Oc3ccc(Br)cc3C(=O)[C@H]2OC(=O)NCCc2ccc(OC)c(OC)c2)c1,inactive,
CN1CCN2c3ccccc3Cc3ccccc3[C@@H]2C1,,15.8 µM (active)

Compound,"activity change, negative = inhibition",Potency
COC(=O)C(C(=O)OC)C1c2ccccc2C=C(C2CC2)N1C(=O)OC (stereo unspecified),inactive,
CC1(OC(=O)C2CCCC2)C(=O)C=C2C=C(c3ccc(C#N)cc3)OC=C2C1=O (stereo unspecified),inactive,
COC1CC(OC2CC[C@@]3(C=O)C4CC[C@]5(C)C(C6=CC(=O)OC6)CC[C@@]5(O)C4CC[C@]3(O)C2)OC(C)C1O (stereo partly specified),,0.251 µM (active)
CO/N=C(\C(=O)N[C@@H]1C(=O)N2C(C(=O)O)=C(C[N+]3(C)CCCC3)CS[C@H]12)c1csc(N)n1,inactive,
COC(=O)CCCC1=CC2=C(c3ccccc3)C(=O)C(C)(OC(=O)C3CCCC3)C(=O)C2=CN1c1ccc(OC)cc1 (stereo unspecified),-5.26% [at 8.59 µM] (inactive),
O=S1(=O)CCSCCN1Cc1ccccc1F,inactive,
Oc1c(Cl)cc(Cl)c(Cl)c1Cc1c(O)c(Cl)cc(Cl)c1Cl,,15.8 µM (active)
COC(=O)[C@H]1[C@@H](c2ccccc2)NC(=O)O[C@@H]1C,55.5% [at 8.59 µM] (inactive),
CC/C=C\C/C=C\C/C=C\C/C=C\C/C=C\C/C=C\CCC(=O)NC(C)C(=O)O (stereo unspecified),inactive,
CCCCC[C@H](O)/C=C/[C@@H]1[C@@H](CC(=O)CCC(=O)O)[C@@H](O)C[C@H]1O,inactive,
CCCCOCC1CN(CCCC)S(=O)(=O)c2c(Oc3ccc(F)cc3)cccc2O1 (stereo unspecified),inactive,
O=C1C=C(c2ccccc2)CCC1,inactive,
COc1ccc2nccc(C(=O)O)c2c1,inactive,
CCN1C(=NCc2cc(OC)c(OC)c(OC)c2)NC(c2cccc(C(F)(F)F)c2)C(C(=O)OC)=C1C (stereo unspecified),12.8% [at 8.59 µM] (inactive),
COC(=O)Nc1nc2ccc(Oc3ccc(NC(=O)Nc4cccc(Cl)c4)cc3)cc2[nH]1,,4.99 µM (active)
CC(C)=CCC[C@]1(C)[C@@H](CC=C(C)C)C[C@@]2(CC=C(C)C)C(=O)[C@]1(C(=O)C(C)C)C(=O)C(CC=C(C)C)=C2O,,15.8 µM (active)
COC(=O)C1(C(C)=O)CC2=CC[C@H]3C(=O)N(c4ccccc4)C(=O)[C@H]3[C@@H]2Cc2ccccc2[C@@H]1C[N+](=O)[O-] (stereo partly specified),inactive,
CCC(C(=O)OCCN(CC)CC)c1ccccc1 (stereo unspecified),inactive,

# From PubChem BioAssay AID720532 (National Center for Advancing Translational Sciences (NCATS), 2013)
